PubChem BioAssay (NCI)
Compounds without any hit were thinned out: in the full panel of roughly 83,000, 20% have a hit.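 Negative percent growth values reflect cell death: -40 means 40% of the cells present at the start died, and -100 means all died.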 Calls of active or inactive are those of the source. Rule for the calls: active = growth percent below 10; inactive = the rest.

These molecules were tested on MDA-MB-468 breast (assay: NCI-60 one-dose screen, 48 h (100 = growth as untreated, 0 = no growth, -100 = all killed)). Settings: 10 µM unless noted.
In the case of `Cc1c(C(N)=O)sc2c1c(=O)n(Cc1ccccc1)c1nnc(Nc3ccccc3)n21`, the growth was 108% (inactive). In the case of `COc1ccc(C2=Nn3c(nnc3-c3ccc(Cl)cc3N)SC2)cc1`, the growth was 100% (inactive). `CCc1nnc(NC(=O)c2nnn(-c3ccccc3)c2-c2ccco2)s1` was tested, and the growth was 95.9% (inactive). With `COc1ccc(C2CC(c3ccc(Nc4ccnc5cc(Cl)ccc45)cc3)=NN2c2ccccc2)cc1` (centres undefined) the growth was 101% (inactive). `COc1c(O)c(O)cc2c3c(oc12)CC(c1ccc2c(c1)OCO2)CC3=O` (centres undefined) was tested, and the growth was 79.9% (inactive). For `COc1ccc(-c2cn[nH]c2-c2cc(OC)c3c(c2)OCO3)cc1`, the growth was 36.1% (inactive). With `CCCCOc1nc2ccc(Cl)cc2cc1/C=C/C(=O)/C=C/c1ccc(OC)cc1` the growth was 113% (inactive). For `COc1ccc(-c2cc(/C=C/C(=O)c3ccc(N)cc3)[nH]n2)cc1OC`, the growth was -1.28% (active). In the case of `Oc1[nH]c2ccc(Cl)cc2c1/C=c1/ccc2c(c1)N=C(c1ccc(C(F)(F)F)cc1)N=2`, the growth was 52.5% (inactive). `CCOC(=O)c1cc(C(=O)c2cc(OC)c(OC)c(OC)c2)n2ncccc12` was tested, and the growth was -11.5% (active). With `O=C(O)/C=C\C(=O)N1C/C(=C\c2ccccc2Cl)C(=O)/C(=C/c2ccccc2Cl)C1` the growth was -75.2% (active). For `O=C(O)c1[nH]c(=O)[nH]c(=O)c1[N+](=O)[O-]`, the growth was 109% (inactive). For `CCCn1cnc2c(c1=N)C(c1ccc(Cl)cc1)c1sc3c(CC)cccc3c1O2` (centres undefined), the growth was 5.23% (active). In the case of `CNCCCOc1c(Br)cc(CCNC(=O)/C(Cc2cc(Br)c(OC)c(Br)c2)=N/O)cc1Br`, the growth was 3.11% (active).
